Source: PubChem
Only some compounds are listed: those with a hit (about 0.97% of all), similar ones and a draw of the others.
Hsp90 block = displaces geldanamycin probe from tumor Hsp90. AID 429. inhibition, % at 30 µM. NCI-N417 lysate Hsp90, Cy3B-geldanamycin FP displacement. actives 0.35% (n = 64,000);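 active = inhibition above 50%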;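 note: 0% = tracer plus lysate wells and 100% = tracer alone without lysate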
ROCK2 blocker = inhibitors of human Rho kinase 2 | actives 0.35% (n = 60,000) | inhibition, % at 6 µM | AID 604 | purified ROCK2, Kinase-Glo ATP depletion luminescence;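 active = inhibition above the screen-wide mean inhibition plus 3 SD, cut at about 18% in these data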;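 note: plate controls were DMSO wells for no effect and Y-27632 control wells after no-enzyme background subtraction for full effect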
MMP-13 inhibitor = blocks human MMP13 activity. MMP-13 fTHP FRET cleavage, Mca fluorescence. inhibition, % at 4 µM. actives 0.07% (n = 65,000);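 active = inhibition above the mean of compound-free control plate wells plus 3 SD, cut at about 14% in these data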;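 note: 0% = DMSO wells and 100% = wells with reference MMP-13 inhibitor after basal subtraction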
SK-BR-3 tox 24h = SK-BR-3 proliferation inhibitors; SK-BR-3 viability, CellTiter-Glo ATP luminescence, 24 h; hits give low values; viability, % at 10 µM; actives 0.47% (n = 41,000);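 active = viability at or below the median of all test compounds minus 3 SD, in both replicates if run twice, cut at about 45% in these data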;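 note: 100% = median untreated cell wells and 0% = median positive control drug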
mHtt clearance = compounds clearing mutant huntingtin protein | HeLa Exon1htt(103Q)mCFP, aggregate imaging; zero = plate's median compound well | inhibition, % at 1.5 µM | actives 0.42% (n = 47,000) | AID 853;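 active = inhibition of aggregate fluorescence above about 70%, also judged a hit by eye on the cell image, limit read from the data, passing the limit was not always enough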;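 note: cells exposed to compound for three days before fixation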
PKA kinase inh = PKA (human) kinase inhibition; P17612; inhibition, % at 6 µM; PKA Kemptide phosphorylation, Kinase-Glo ATP luminescence; actives 0.1% (n = 65,000);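 active = inhibition above the screen-wide mean inhibition plus 3 SD, cut at about 21% in these data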
An asterisk follows results filed as active.

Results for Cc1c(C(=O)N2CCCCC2)sc(NC(=O)C23CC4CC(CC(C4)C2)C3)c1C#N ?
mHtt clearance: 38.0

What do the screens show for `Cc1onc(-c2ccccc2)c1C(=O)N1CCN(C/C=C/c2ccccc2)CC1`?
Hsp90 block: -1.7; ROCK2 blocker: 21.7*; MMP-13 inhibitor: 0.3; mHtt clearance: -75.1; PKA kinase inh: 5.3

Results for c1ccc2c(-c3ccncc3)c[nH]c2c1 ?
Hsp90 block: -2.9; ROCK2 blocker: 89.4*; MMP-13 inhibitor: 0.8; SK-BR-3 tox 24h: 65.4; mHtt clearance: -2.9; PKA kinase inh: 65.3*

What do the screens show for `O=C1NC(O)=NC1(c1ccccc1)c1ccccc1`?
Hsp90 block: -0.5

How did Cc1ccc(CNc2ccc(O)cc2)cc1 do in these assays?
Hsp90 block: 56.4*; ROCK2 blocker: 0.8; MMP-13 inhibitor: 3.1; SK-BR-3 tox 24h: 68.1; mHtt clearance: 11.3; PKA kinase inh: -7.5

What do the screens show for `Nc1nc(SCC(=O)NCc2ccccc2)n[nH]1`?
Hsp90 block: -4.4; ROCK2 blocker: -3.8; MMP-13 inhibitor: -3.5; SK-BR-3 tox 24h: 90.8; mHtt clearance: -11.2; PKA kinase inh: 2.2

Results for Clc1cccc2sc(-c3nnc(-c4ccccc4)o3)c(Cl)c12 ?
mHtt clearance: 48.3

Results for CN1CCc2cc(O)c(O)cc2C(c2ccccc2)C1 (stereo unspecified) ?
Hsp90 block: 59.3*

What do the screens show for `COc1ccc(C(C)=O)cc1CSc1nnc(-c2ccccc2O)n1-c1ccccc1`?
mHtt clearance: 9.7

Results for COc1ccc(OCc2nn3c(-c4cccc(OC)c4)nnc3s2)cc1 ?
Hsp90 block: -0.8; ROCK2 blocker: -3.8; MMP-13 inhibitor: 15.7*; SK-BR-3 tox 24h: 84.0; PKA kinase inh: -14.0

How did Cc1cc(C)c2cc(CN(CCO)C(=O)Nc3ccc(F)cc3)c(=O)[nH]c2c1 do in these assays?
Hsp90 block: -0.7; ROCK2 blocker: 6.0; MMP-13 inhibitor: 0.3; SK-BR-3 tox 24h: 60.9; PKA kinase inh: 6.5

What do the screens show for `CCOC(=O)c1c(NC(=O)CSc2nc3c(c(=O)n(C)c(=O)n3C)n2CC)sc(C)c1C`?
Hsp90 block: -3.3; ROCK2 blocker: 7.5; MMP-13 inhibitor: -7.7; SK-BR-3 tox 24h: 43.9*; PKA kinase inh: 8.5

Results for COc1ccccc1C1NC(=O)NC(C)=C1C(C)=O (stereo unspecified) ?
Hsp90 block: 1.3; ROCK2 blocker: 1.9; MMP-13 inhibitor: -3.4; mHtt clearance: 71.1*; PKA kinase inh: 5.2

How did CCN1C(=O)/C(=C2/C=CC=CN2C)SC1=S do in these assays?
Hsp90 block: -3.2; ROCK2 blocker: -1.0; MMP-13 inhibitor: 20.5*; mHtt clearance: 36.4; PKA kinase inh: 6.0

How did Cn1c(=O)c2c(nc(SCC(=O)NCc3ccc4c(c3)OCO4)n2Cc2ccc(Cl)cc2)n(C)c1=O do in these assays?
mHtt clearance: 81.2*

How did CC(=O)SC1CC2=CC(=O)CC[C@]2(C)C2CC[C@@]3(C)C(CC[C@@]34CCC(=O)O4)C12 (stereo partly specified) do in these assays?
Hsp90 block: -1.3

How did CCCC(=O)N1CCN(c2ccc(NC(=O)c3cc4ccccc4o3)cc2Cl)CC1 do in these assays?
Hsp90 block: 0.2; ROCK2 blocker: 11.2; MMP-13 inhibitor: 2.5; SK-BR-3 tox 24h: 6.2*; PKA kinase inh: 7.6

Results for Cc1cc(C)nc(N2CCCC(C(=O)NCCc3ccccc3F)C2)n1 (stereo unspecified) ?
Hsp90 block: -0.9; ROCK2 blocker: -1.9; MMP-13 inhibitor: -5.5; SK-BR-3 tox 24h: 42.6*; PKA kinase inh: -1.9

Results for CCC(C)[C@@H](NC(=O)OC(C)(C)C)c1nnc(S(=O)(=O)Cc2cccc(C)c2)o1 (stereo partly specified) ?
Hsp90 block: -1.9; ROCK2 blocker: -0.3; MMP-13 inhibitor: 3.2; SK-BR-3 tox 24h: 20.8*; mHtt clearance: 18.3; PKA kinase inh: 4.5

Results for O=C1c2ccccc2C(=O)N1CCc1csc(-c2cccc(F)c2)n1 ?
mHtt clearance: -9.0

How did CC(=O)NC(CCS(C)(=O)=O)C(=O)Nc1ccc(Oc2ccccc2)cc1 (stereo unspecified) do in these assays?
Hsp90 block: -1.5; ROCK2 blocker: 2.7; MMP-13 inhibitor: 1.9; PKA kinase inh: 0.6

How did O=C(Cn1nnc(-c2ccccc2F)n1)Nc1ccc2c(c1)OCO2 do in these assays?
Hsp90 block: -4.0; ROCK2 blocker: -0.9; MMP-13 inhibitor: 15.9*; SK-BR-3 tox 24h: 91.8; mHtt clearance: 22.5; PKA kinase inh: 9.5

Results for CCCn1c(SCC(=O)Nc2sc(C)c(C)c2C(=O)OC)nc2c1c(=O)n(C)c(=O)n2C ?
Hsp90 block: 2.5; ROCK2 blocker: -0.5; MMP-13 inhibitor: -1.8; SK-BR-3 tox 24h: 90.2; PKA kinase inh: -0.4

What do the screens show for `O=C(Cc1ccccc1)N1CCCC(c2nc(-c3cccs3)no2)C1` (stereo unspecified)?
Hsp90 block: 1.3; ROCK2 blocker: -2.5; MMP-13 inhibitor: -0.8; SK-BR-3 tox 24h: 41.4*; mHtt clearance: 51.4; PKA kinase inh: 0.3

How did CCOC(=O)C(C)Sc1nnc(Cc2cc(=O)[nH]c(=O)[nH]2)n1-c1ccc(Cl)cc1 (stereo unspecified) do in these assays?
Hsp90 block: 0.1; ROCK2 blocker: -1.0; MMP-13 inhibitor: 0.0; mHtt clearance: 51.0; PKA kinase inh: -8.3

What do the screens show for `C=CCc1c(C)nc(SCC(=C)C)[nH]c1=O`?
SK-BR-3 tox 24h: 100.0

Results for c1ccc2[nH]c(CSc3ncnc4c3oc3ccccc34)nc2c1 ?
Hsp90 block: -4.1; ROCK2 blocker: 5.2; MMP-13 inhibitor: -6.4; SK-BR-3 tox 24h: 120.0; mHtt clearance: 74.8*; PKA kinase inh: 11.7

How did O=C(O)c1cc2cc(Cc3cccnc3)ccc2o1 do in these assays?
Hsp90 block: -3.8

What do the screens show for `O=C(Nc1cccc2cccnc12)c1sc2cc(Cl)ccc2c1Cl`?
Hsp90 block: -1.6

How did CN1C(=O)CC(C(=O)O)SC1=Nc1ccc(F)cc1 (stereo unspecified) do in these assays?
mHtt clearance: -38.0

What do the screens show for `Cc1cc(C)nc(N2CCC(C(=O)NCc3cccc(C(F)(F)F)c3)CC2)n1`?
Hsp90 block: 2.3; ROCK2 blocker: 0.0; MMP-13 inhibitor: -1.4; SK-BR-3 tox 24h: 40.2*; mHtt clearance: -9.5; PKA kinase inh: -2.9

Results for O=C(NCCN1CCOCC1)NC1(C(F)(F)F)Oc2ccc(Cl)cc2O1 (stereo unspecified) ?
Hsp90 block: 65.2*; ROCK2 blocker: 6.7; MMP-13 inhibitor: 1.3; PKA kinase inh: 9.5

What do the screens show for `COc1cc2[nH]c(=O)n(CCC(=O)N3CCN(c4cc(Cl)ccc4C)CC3)c(=O)c2cc1OC`?
MMP-13 inhibitor: -2.3; SK-BR-3 tox 24h: 8.5*; PKA kinase inh: 2.5
